Source: PubChem BioAssay AID1159580 (chemical genetic matrix, 2015)
Screen size: about 5,500 compounds; about 2,000 (36%) were called active. Inconclusive results (about 18%) are left out. Cut-off read from the data, not from the text of the source: active = normalized growth mostly below about 0.91 (no sharp cut-off); inconclusive = no clear call, values can overlap the other calls; inactive = mostly above about 0.92. The list shows a part of the results.

Assay: chemical genetic growth profiling, strain panel (AID 1159580);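 note: tested at 20 µM; growth read once vehicle control cultures reached saturation at 30 °C; 1 = growth at the plate median or of vehicle wells; lower values mean less growth of the strain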
Conditions: growth OD

Measured: normalized growth

Cc1cc(NC(=O)C2=C(O)c3ccccc3S(=O)(=O)N2C)no1
inactive: S. cerevisiae deletion strains, locus YJR066W, strain TOR1, stronger effect = lower value 0.893 | S. cerevisiae deletion strains, locus YKL009W, strain mrt4, stronger effect = lower value 0.928 | S. cerevisiae deletion strains, locus YKL160W, strain elf1, stronger effect = lower value 0.996 | S. cerevisiae deletion strains, locus YKL190W, strain CNB1, stronger effect = lower value 0.976 | S. cerevisiae deletion strains, locus YKR001C, strain vps1, stronger effect = lower value 0.973 | S. cerevisiae deletion strains, locus YKR026C, strain gcn3, stronger effect = lower value 0.956 | S. cerevisiae deletion strains, locus YKR091W, strain srl3, stronger effect = lower value 0.95 | S. cerevisiae deletion strains, locus YLL001W, strain dnm1, stronger effect = lower value 0.992 | S. cerevisiae deletion strains, locus YLL026W, stronger effect = lower value 0.968 | S. cerevisiae deletion strains, locus YLL041C, strain sdh2, stronger effect = lower value 0.96 | S. cerevisiae deletion strains, locus YLR027C, strain aat2, stronger effect = lower value 0.975 | S. cerevisiae deletion strains, locus YLR039C, strain RIC1, stronger effect = lower value 0.96 | S. cerevisiae deletion strains, locus YLR058C, strain SHM2, stronger effect = lower value 0.984 | S. cerevisiae deletion strains, locus YLR102C, strain apc9, stronger effect = lower value 0.95 | S. cerevisiae deletion strains, locus YLR113W, strain HOG1, stronger effect = lower value 0.929 | S. cerevisiae deletion strains, locus YLR221C, strain rsa3, stronger effect = lower value 0.968 | S. cerevisiae deletion strains, locus YLR258W, strain gsy2, stronger effect = lower value 0.971 | S. cerevisiae deletion strains, locus YLR262C, strain YPT6 (second series), stronger effect = lower value 0.999 | S. cerevisiae deletion strains, locus YLR262C, strain YPT6, stronger effect = lower value 0.977 | S. cerevisiae deletion strains, locus YLR268W, strain sec22, stronger effect = lower value 0.969 | S. cerevisiae deletion strains, locus YLR320W, strain mms22, stronger effect = lower value 0.955 | S. cerevisiae deletion strains, locus YLR330W, strain CHS5, stronger effect = lower value 0.962 | S. cerevisiae deletion strains, locus YLR342W, strain FKS1 (second series), stronger effect = lower value 1.01 | S. cerevisiae deletion strains, locus YLR342W, strain FKS1, stronger effect = lower value 0.975 | S. cerevisiae deletion strains, locus YLR357W, strain rsc2, stronger effect = lower value 0.994 | S. cerevisiae deletion strains, locus YLR370C, strain arc18, stronger effect = lower value 0.98 | S. cerevisiae deletion strains, locus YLR371W, strain rom2, stronger effect = lower value 0.967 | S. cerevisiae deletion strains, locus YLR384C, strain iki3, stronger effect = lower value 0.954 | S. cerevisiae deletion strains, locus YLR418C, strain cdc73, stronger effect = lower value 0.951 | S. cerevisiae deletion strains, locus YML016C, strain PPZ1, stronger effect = lower value 0.987 | S. cerevisiae deletion strains, locus YML032C, strain rad52, stronger effect = lower value 0.985 | S. cerevisiae deletion strains, locus YML120C, strain ndi1, stronger effect = lower value 0.947 | S. cerevisiae deletion strains, locus YML124C, strain tub3, stronger effect = lower value 0.954 | S. cerevisiae deletion strains, locus YMR058W, strain fet3, stronger effect = lower value 0.976 | S. cerevisiae deletion strains, locus YMR078C, strain ctf18, stronger effect = lower value 0.924 | S. cerevisiae deletion strains, locus YMR125W, strain sto1, stronger effect = lower value 0.955 | S. cerevisiae deletion strains, locus YMR129W, stronger effect = lower value 0.956 | S. cerevisiae deletion strains, locus YMR205C, strain PFK2, stronger effect = lower value 0.989 | S. cerevisiae deletion strains, locus YMR223W, strain ubp8, stronger effect = lower value 0.944 | S. cerevisiae deletion strains, locus YMR231W, strain pep5, stronger effect = lower value 0.967 | S. cerevisiae deletion strains, locus YMR307W, strain GAS1, stronger effect = lower value 0.961 | S. cerevisiae deletion strains, locus YNL067W, strain RPL9B, stronger effect = lower value 1.01 | S. cerevisiae deletion strains, locus YNL071W, strain lat1, stronger effect = lower value 0.976 | S. cerevisiae deletion strains, locus YNL183C, strain NPR1, stronger effect = lower value 0.879 | S. cerevisiae deletion strains, locus YNL209W, strain ssb2, stronger effect = lower value 0.96 | S. cerevisiae deletion strains, locus YNL233W, strain BNI4, stronger effect = lower value 1.04 | S. cerevisiae deletion strains, locus YNL248C, strain rpa49, stronger effect = lower value 0.973 | S. cerevisiae deletion strains, locus YNL250W, strain rad50, stronger effect = lower value 0.908 | S. cerevisiae deletion strains, locus YNL271C, strain bni1, stronger effect = lower value 0.923 | S. cerevisiae deletion strains, locus YNL298W, strain CLA4, stronger effect = lower value 0.923 | S. cerevisiae deletion strains, locus YNL307C, strain MCK1, stronger effect = lower value 0.947 | S. cerevisiae deletion strains, locus YNL322C, strain KRE1 (second series), stronger effect = lower value 0.953 | S. cerevisiae deletion strains, locus YNL322C, strain KRE1, stronger effect = lower value 0.978 | S. cerevisiae deletion strains, locus YNR049C, strain mso1, stronger effect = lower value 0.967 | S. cerevisiae deletion strains, locus YNR052C, strain pop2, stronger effect = lower value 0.955 | S. cerevisiae deletion strains, locus YOL006C, strain TOP1, stronger effect = lower value 1.03 | S. cerevisiae deletion strains, locus YOL012C, strain htz1 1.14 | S. cerevisiae deletion strains, locus YOL147C, strain pex11, stronger effect = lower value 0.942 | S. cerevisiae deletion strains, locus YOR001W, strain rrp6, stronger effect = lower value 0.997 | S. cerevisiae deletion strains, locus YOR061W, strain CKA2, stronger effect = lower value 0.992 | S. cerevisiae deletion strains, locus YOR069W, strain VPS5, stronger effect = lower value 0.972 | S. cerevisiae deletion strains, locus YOR070C, strain gyp1, stronger effect = lower value 0.971 | S. cerevisiae deletion strains, locus YOR080W, strain dia2, stronger effect = lower value 0.974 | S. cerevisiae deletion strains, locus YOR083W, strain WHI5, stronger effect = lower value 0.964 | S. cerevisiae deletion strains, locus YOR106W, strain vam3, stronger effect = lower value 0.996 | S. cerevisiae deletion strains, locus YOR136W, strain idh2, stronger effect = lower value 0.978 | S. cerevisiae deletion strains, locus YOR144C, strain elg1, stronger effect = lower value 0.956 | S. cerevisiae deletion strains, locus YOR184W, strain ser1, stronger effect = lower value 0.945 | S. cerevisiae deletion strains, locus YOR231W, strain MKK1, stronger effect = lower value 0.993 | S. cerevisiae deletion strains, locus YOR265W, strain rbl2, stronger effect = lower value 0.966 | S. cerevisiae deletion strains, locus YOR270C, strain vph1, stronger effect = lower value 0.969 | S. cerevisiae deletion strains, locus YOR290C, strain snf2, stronger effect = lower value 0.977 | S. cerevisiae deletion strains, locus YOR316C, strain cot1, stronger effect = lower value 0.94 | S. cerevisiae deletion strains, locus YPL051W, strain arl3, stronger effect = lower value 0.989 | S. cerevisiae deletion strains, locus YPL078C, strain atp4, stronger effect = lower value 0.981 | S. cerevisiae deletion strains, locus YPL106C, strain sse1, stronger effect = lower value 0.954 | S. cerevisiae deletion strains, locus YPL240C, strain hsp82, stronger effect = lower value 0.973 | S. cerevisiae deletion strains, locus YPL256C, strain CLN2, stronger effect = lower value 0.905 | S. cerevisiae deletion strains, locus YPR119W, strain clb2, stronger effect = lower value 0.945 | S. cerevisiae deletion strains, locus YPR141C, strain kar3, stronger effect = lower value 0.919 | S. cerevisiae deletion strains, locus YPR163C, strain tif3, stronger effect = lower value 0.931 | S. cerevisiae deletion strains, locus YPR167C, strain met16, stronger effect = lower value 0.943 | S. cerevisiae deletion strains, strain wtn01, stronger effect = lower value 0.961 | S. cerevisiae strains, strain wild type, stronger effect = lower value 0.983
active: S. cerevisiae deletion strains, locus YKL068W, stronger effect = lower value 0.924 | S. cerevisiae deletion strains, locus YKL085W, strain MDH1 (second series), stronger effect = lower value 0.906 | S. cerevisiae deletion strains, locus YKL085W, strain MDH1, stronger effect = lower value 0.906
